Results reported in PubChem BioAssay AID602438 (Sanford-Burnham Center for Chemical Genomics, 2012).
The campaign covered roughly 360,000 compounds. About 3,100 (0.86%) were called active.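 Rule for the calls: active = inhibition or corrected inhibition above about 18%, plus a signal ratio from 0.5 to 1.5 (limit read from the data, passing the limit was not always enough); inactive = the rest.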 Many of the other results were omitted from the sample, so actives are more common in it than they were.

Target: Neuropilin-1 (Homo sapiens) (UniProt O14786)
Sequence (O14786 whole entry, looked up): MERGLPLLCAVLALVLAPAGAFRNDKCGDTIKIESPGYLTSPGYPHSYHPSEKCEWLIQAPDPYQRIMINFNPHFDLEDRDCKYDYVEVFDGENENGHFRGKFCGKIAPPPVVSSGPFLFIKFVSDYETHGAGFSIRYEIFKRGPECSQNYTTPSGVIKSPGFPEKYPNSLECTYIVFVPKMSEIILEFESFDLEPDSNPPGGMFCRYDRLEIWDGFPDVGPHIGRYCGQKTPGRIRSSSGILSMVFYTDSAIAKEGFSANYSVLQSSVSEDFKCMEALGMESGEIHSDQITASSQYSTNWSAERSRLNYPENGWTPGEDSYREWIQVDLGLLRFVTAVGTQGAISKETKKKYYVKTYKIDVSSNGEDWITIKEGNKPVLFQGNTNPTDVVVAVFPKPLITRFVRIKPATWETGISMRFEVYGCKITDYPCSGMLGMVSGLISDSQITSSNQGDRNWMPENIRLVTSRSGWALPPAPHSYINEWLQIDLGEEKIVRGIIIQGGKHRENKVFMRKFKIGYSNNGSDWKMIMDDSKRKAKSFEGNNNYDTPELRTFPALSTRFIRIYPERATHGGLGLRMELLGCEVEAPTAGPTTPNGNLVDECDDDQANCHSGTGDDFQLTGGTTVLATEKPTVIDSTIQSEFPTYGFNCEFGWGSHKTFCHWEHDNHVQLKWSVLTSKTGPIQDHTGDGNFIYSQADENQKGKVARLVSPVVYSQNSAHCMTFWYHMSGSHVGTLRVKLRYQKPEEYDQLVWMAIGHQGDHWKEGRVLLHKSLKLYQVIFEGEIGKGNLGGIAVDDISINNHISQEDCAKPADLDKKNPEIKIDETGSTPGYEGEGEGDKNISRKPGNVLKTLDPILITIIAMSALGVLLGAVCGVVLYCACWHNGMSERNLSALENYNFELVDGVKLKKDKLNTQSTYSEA
Experiment: NRP-1/CendR peptide interaction modulators – biochemical, fluorescence polarization, uHTS, primary screen (AID 602438)
Settings: FAM-RPARPAR peptide binding to NRP-1, fluorescence polarization; at 25 µM; active compounds read high

inhibition, active:
CCCn1c2ccccc2c2cnn(CC(=O)NCCCN3CCCCC3CC)c(=O)c21 (stereo not drawn) 29.4%
O=C(Nc1cccc(OCC(=O)N2CCOCC2)c1)C1CCCCC1 21.3%
CCN(C[C@H]1N[C@@](CC)(C(=O)OC)[C@H]2C(=O)N(C)C(=O)[C@@H]12)C(=O)Nc1ccc(F)cc1 33.4%
CC(=O)NNc1cc(=O)c2c(=O)n(C)c(=O)n(C)c2[nH]1 21.9%
CC(C)COC(=O)C1C2C=CC3(CN(C(C)c4ccc(Br)cc4)C(=O)C13)O2 (stereo not drawn) 27.4%
O=C(O)c1ccc(COc2c(F)c(F)cc(F)c2F)o1 45.5%
CCOC(=O)C1=CCC(c2ccc(F)cc2)N(S(=O)(=O)c2ccc(C)cc2)C1 (stereo not drawn) 19.9%
COc1ccc(-c2nonc2NC(=O)c2oc3ccc(F)cc3c2C)cc1OC 30.3%
CCOC(=O)c1csc(CCNC(=O)c2oc3c(Cl)cc(C)cc3c2C)n1 24.9%
COc1ccccc1-c1nnc2n1N=C(c1ccc(OC(F)F)c(OCC3CC3)c1)CS2 18.8%
COc1ccc(S(=O)(=O)/N=C2\C=C(NS(=O)(=O)c3ccccc3)C(=O)c3ccccc32)cc1 41.6%

inhibition, inactive:
CCCOc1ccc(CNC(=O)C2CCN(c3nn4c(=O)cc(C)nc4s3)CC2)cc1 -7.5%
Cc1ccc(C(=O)NC(C)C(c2cccs2)N2CCOCC2)cc1C (stereo not drawn) -2%
CC(C)(CNC(=O)c1cc(=O)[nH]c2ccccc12)N1CCOCC1 9.2%
COC(=O)Nc1nc2ccc(Sc3ccccc3)cc2[nH]1 -0.3%
Cc1ccc(S(=O)(=O)NC(=O)c2cccc(C)c2)cc1 -0.5%
CC1C(=O)N(Cc2ccccc2)c2ccccc2N1C(=O)c1ccccc1 (stereo not drawn) 1.5%
CN(C)c1ccc2c(=O)[nH][nH]c(=O)c2c1 11.3%
Cc1ccc2c(c1)C1C[N+](C)(CC(=O)c3ccccc3)CCC1N2C(=O)c1ccccc1Cl (stereo not drawn) 5.2%
Cc1ccccc1CCN(CC(=O)NC1CCCCC1)C(=O)c1csnn1 -9.2%
CCNC(=O)COC(=O)/C=C/c1c(C)nn(Cc2cccc(OC)c2)c1Cl -6.8%
CCCCCCCCCCOC(=O)C[N+](C)(C)CC1CCCCC1O (stereo not drawn) 18.2%
COc1ccc(CNC(=O)C2CCN(S(C)(=O)=O)CC2)cc1 -11.1%
CC(=O)Cn1ncc(N2CCOCC2)c(Br)c1=O -5.8%
CCNC(=O)N(CC)C[C@H]1N[C@@](CC)(C(=O)OC)[C@H]2C(=O)N(Cc3ccccc3)C(=O)[C@@H]12 -9.5%
CN1CCN(c2cc3c(cc2F)c(=O)c(C(=O)O)cn3CCF)CC1 11.3%
Nn1c(SCC(=O)NC(=O)NC2CCCC2)nnc1-c1ccccc1F -0.3%
O=C(CNC(=O)c1n[nH]c2ccccc12)Nc1cc(Cl)ccc1Cl 3.5%
Cc1ccc(C)c(OCCC(=O)OCC(=O)NC(=O)NCc2ccccc2)c1 -19%
CCCC(=O)NC(Nc1ccccc1OC)C(Cl)(Cl)Cl (stereo not drawn) -6.4%
CN(C)CCOC(=O)C(c1ccccc1)C1(O)CCCC1 (stereo not drawn) 5.3%
CCOC(=O)C1=CC[C@@H](c2ccncc2)N(S(=O)(=O)c2ccc(C)cc2)C1 13.9%
O=C(Nc1nnc(COc2ccccc2)s1)Nc1ccccc1F -10.8%
CCOC(=O)c1c(NC(=O)CCl)sc(C(=O)N(CC)CC)c1C -0.5%
COc1cc(C2c3cc4c(cc3C(O)C3COC(=O)C23)OCO4)cc(OC)c1OC (stereo not drawn) -3.6%
CC1=C(C(N)=O)C(c2ccc(F)cc2)n2nc(CCCO)nc2N1 (stereo not drawn) 6.8%
CC(C)Cc1nc(Nc2ccc(S(=O)(=O)N3CCCC3)cc2)c2nnn(Cc3ccccc3)c2n1 -9.8%
O=C(O)C1CCCN1c1nc(Cl)ccc1[N+](=O)[O-] (stereo not drawn) -0.9%
COCCCNC(=O)c1c(F)c(F)c(F)c(F)c1F 8.4%
CCCc1ccc(OCc2ccc(C(=O)N/N=C/c3cccc([N+](=O)[O-])c3)o2)c(OC)c1 -4.8%
Cc1onc(-c2ccccc2)c1C(=O)N1CCN(S(=O)(=O)c2ccccc2C(F)(F)F)CC1 -195%
Cn1c(=O)cc(OCCCC(=O)N2CCN(c3ccccn3)CC2)c2ccccc21 -0.5%
Cc1c(CC(=O)N2CCN(C(=O)C3COc4ccccc4O3)CC2)c(=O)oc2c(O)c(O)ccc12 (stereo not drawn) -49.5%
COc1cc(/C=C/C(=O)OCC(=O)Nc2cccc(Oc3ccccc3)c2)ccc1O -3.6%
O=C(c1ccc(F)cc1)n1c(=S)nc2ccccn21 -0.8%
CCc1ccc(Nc2n[n+](-c3ccccc3)c(-c3cccc(Cl)c3Cl)s2)cc1 7.2%
CCCNC(=O)c1cc2c(c(-c3cccc(-c4ccc(C#N)cc4)c3)n1)[C@@H](CCO)N(C(=O)CC)C2 8.8%
CCOC(=O)N1CCN(C(c2ccnc3ccccc23)c2nnnn2-c2c(C)cccc2C)CC1 (stereo not drawn) -13.7%
O=C1c2ccccc2C(=O)C1c1ccccc1 -13.9%
COCCn1c(SCc2nc3cc(OC)c(OC)cc3c(=O)[nH]2)nnc1-c1ccncc1 14.6%
O=C1CCC/C=C\C[C@@H](CC(=O)N(CCO)Cc2ccccc2)C(=O)NCCO1 4.9%
COc1ccc(C2CC(c3cccs3)=NN2C(=O)CSc2nnc(N)s2)cc1OC (stereo not drawn) 0.7%
O=C1Nc2ccccc2-n2nnnc2C1N1CCN(c2cccc(C(F)(F)F)n2)CC1 (stereo not drawn) 3.4%
CCOC(=O)C1CCN(C(=O)c2ccccc2N(C)S(=O)(=O)c2ccccc2)CC1 7.6%
O=C(CSc1nnc(-c2cccnc2)n1Cc1ccco1)c1ccc(Cl)c(Cl)c1 -25.2%
O=C1/C(=C/c2cccs2)CCC1C1CCCC1 (stereo not drawn) 2.8%
CC1Cc2ccccc2N1CC(=O)Nc1ccc(S(N)(=O)=O)cc1 (stereo not drawn) 3.7%
Cc1cccc(NC(=O)CN2CCCN(S(=O)(=O)c3ccc(Br)s3)CC2)c1 1.1%
